Data from PubChem BioAssay AID1159580 (chemical genetic matrix, 2015).
Where “and” joins values, the source holds several entries; their conditions need not be identical. Equal entries are not always repeated. Hit rate of the full screen: of about 5,500 compounds, about 2,000 (36%) were called active. Not shown: some 18% with an inconclusive outcome. Rule as the data show it: active = normalized growth mostly below about 0.91 (no sharp cut-off); inconclusive = no clear call, values can overlap the other calls; inactive = mostly above about 0.92. The list shows a part of the results.

Experiment: chemical genetic growth profiling, strain panel (AID 1159580);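 also: tested at 20 µM; growth read once vehicle control cultures reached saturation at 30 °C; 1 = growth at the plate median or of vehicle wells; lower values mean less growth of the strain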
Settings: S. cerevisiae deletion strains, growth OD

Measured: normalized growth

CC(C)=CCOc1cc2oc(=O)ccc2cc1O
inactive: locus YAL021C, strain ccr4, hits give low values 0.977 | locus YAL026C, strain drs2, hits give low values 0.919 | locus YAL030W, strain snc1, hits give low values 0.978 | locus YBL061C, strain skt5, hits give low values 0.94 | locus YBR009C, strain hhf1, hits give low values 0.937 | locus YBR021W, strain FUR4, hits give low values 0.876 | locus YBR023C, strain chs3, hits give low values 0.929 | locus YBR171W, strain sec66, hits give low values 0.915 | locus YBR229C, strain ROT2, hits give low values 0.967 | locus YBR231C, strain swc5, hits give low values 0.93 | locus YBR279W, strain paf1, hits give low values 0.962 | locus YCL011C, strain gbp2, hits give low values 0.911 | locus YCL016C, strain dcc1, hits give low values 0.965 | locus YCL029C, strain bik1, hits give low values 0.961 | locus YCL061C, strain MRC1, hits give low values 0.94 | locus YCL069W, strain vba3, hits give low values 0.94 | locus YCR088W, strain abp1, hits give low values 0.957 | locus YDL005C, strain med2, hits give low values 0.956 | locus YDL035C, strain GPR1, hits give low values 0.894 | locus YDL040C, strain nat1, hits give low values 0.951 | locus YDL074C, strain BRE1, hits give low values 0.808 | locus YDL101C, strain DUN1, hits give low values 0.935 | locus YDL185W, strain tfp1, hits give low values 0.965 | locus YDR001C, strain nth1, hits give low values 0.965 | locus YDR069C, strain doa4, hits give low values 0.944 | locus YDR101C, strain arx1, hits give low values 0.919 | locus YDR137W, strain rgp1, hits give low values 0.881 | locus YDR159W, strain sac3, hits give low values 0.881 | locus YDR162C, strain NBP2, hits give low values 0.876 | locus YDR195W, strain ref2 1.02 | locus YDR297W, strain sur2, hits give low values 0.969 | locus YDR334W, strain swr1, hits give low values 0.927 | locus YDR335W, strain msn5, hits give low values 0.968 | locus YDR388W, hits give low values 0.96 | locus YEL003W, strain gim4, hits give low values 0.935 | locus YEL037C, strain rad23, hits give low values 0.941 | locus YEL061C, strain CIN8 (second series), hits give low values 0.938 | locus YEL061C, strain CIN8, hits give low values 0.957 | locus YER015W, strain faa2, hits give low values 0.937 | locus YER016W, strain bim1, hits give low values 0.962 | locus YER110C, hits give low values 0.971 | locus YER111C, strain swi4, hits give low values 0.95 | locus YER155C, strain BEM2, hits give low values 0.962 | locus YFR010W, strain ubp6, hits give low values 0.942 | locus YGL078C, strain dbp3, hits give low values 0.97 | locus YGL167C, strain pmr1, hits give low values 0.939 | locus YGL173C, strain kem1, hits give low values 0.926 | locus YGL227W, strain vid30, hits give low values 0.957 | locus YGL240W, strain doc1, hits give low values 0.886 | locus YGL248W, strain PDE1, hits give low values 0.9 | locus YGR135W, strain pre9, hits give low values 0.915 | locus YHR013C, strain ard1, hits give low values 0.955 | locus YHR027C, strain rpn1, hits give low values 0.956 | locus YHR030C, strain SLT2, hits give low values 0.947 | locus YHR079C, strain IRE1 (second series), hits give low values 0.974 | locus YHR079C, strain IRE1, hits give low values 0.936 | locus YHR094C, strain hxt1, hits give low values 0.97 | locus YHR142W, strain chs7, hits give low values 0.878 | locus YIL073C, strain SPO22, hits give low values 0.975 | locus YIL125W, strain kgd1, hits give low values 0.948 | locus YIR030C, strain dcg1, hits give low values 0.97 | locus YJL092W, strain hpr5, hits give low values 0.927 | locus YJL095W, strain BCK1 (second series), hits give low values 0.948 | locus YJL095W, strain BCK1, hits give low values 0.858 and 0.946 | locus YJL115W, strain asf1, hits give low values 0.949 | locus YJL129C, strain trk1, hits give low values 0.904 | locus YJL134W, strain LCB3, hits give low values 0.963 | locus YJL154C, strain vps35, hits give low values 0.966 | locus YJL164C, strain tpk1, hits give low values 0.974 | locus YJL166W, strain qcr8, hits give low values 0.94 | locus YJL168C, strain set2, hits give low values 0.977 | locus YJL187C, strain SWE1 (second series), hits give low values 0.889 | locus YJL187C, strain SWE1, hits give low values 0.951 | locus YJR066W, strain TOR1, hits give low values 0.92 | locus YKL009W, strain mrt4, hits give low values 0.916 | locus YKL068W, hits give low values 0.97 | locus YKL085W, strain MDH1 (second series), hits give low values 0.959 | locus YKL085W, strain MDH1, hits give low values 0.959 | locus YKL160W, strain elf1, hits give low values 0.981 | locus YKL190W, strain CNB1, hits give low values 0.953 | locus YKR026C, strain gcn3, hits give low values 0.927 | locus YKR091W, strain srl3, hits give low values 0.96 | locus YLL001W, strain dnm1, hits give low values 0.964 | locus YLL026W, hits give low values 0.941 | locus YLL041C, strain sdh2, hits give low values 0.934 | locus YLR027C, strain aat2, hits give low values 0.939 | locus YLR058C, strain SHM2, hits give low values 0.905 | locus YLR102C, strain apc9, hits give low values 0.974 | locus YLR113W, strain HOG1, hits give low values 0.977 | locus YLR221C, strain rsa3, hits give low values 0.916 | locus YLR258W, strain gsy2, hits give low values 0.951 | locus YLR262C, strain YPT6 (second series), hits give low values 0.956 | locus YLR268W, strain sec22, hits give low values 0.9 | locus YLR342W, strain FKS1, hits give low values 0.946 | locus YLR357W, strain rsc2, hits give low values 0.952 | locus YLR370C, strain arc18, hits give low values 0.925 | locus YLR371W, strain rom2, hits give low values 0.934 | locus YLR384C, strain iki3, hits give low values 0.966 | locus YML016C, strain PPZ1, hits give low values 0.948 | locus YML120C, strain ndi1, hits give low values 0.953 | locus YML124C, strain tub3, hits give low values 0.949 | locus YMR058W, strain fet3, hits give low values 0.934 | locus YMR078C, strain ctf18, hits give low values 0.963 | locus YMR125W, strain sto1, hits give low values 0.956 | locus YMR129W, hits give low values 0.961 | locus YMR205C, strain PFK2, hits give low values 0.934 | locus YMR231W, strain pep5, hits give low values 0.929 | locus YNL067W, strain RPL9B, hits give low values 0.912 | locus YNL128W, strain TEP1, hits give low values 0.929 | locus YNL183C, strain NPR1, hits give low values 0.923 | locus YNL209W, strain ssb2, hits give low values 0.971 | locus YNL248C, strain rpa49, hits give low values 0.98 | locus YNL250W, strain rad50, hits give low values 1 | locus YNL271C, strain bni1, hits give low values 0.97 | locus YNL298W, strain CLA4, hits give low values 0.955 | locus YNL322C, strain KRE1 (second series), hits give low values 0.928 | locus YNR049C, strain mso1, hits give low values 0.942 | locus YNR052C, strain pop2, hits give low values 0.997 | locus YOL012C, strain htz1 0.93 | locus YOR001W, strain rrp6, hits give low values 0.906 | locus YOR061W, strain CKA2, hits give low values 0.959 | locus YOR069W, strain VPS5, hits give low values 0.951 | locus YOR070C, strain gyp1, hits give low values 0.947 | locus YOR080W, strain dia2, hits give low values 0.947 | locus YOR083W, strain WHI5, hits give low values 0.977 | locus YOR106W, strain vam3, hits give low values 0.94 | locus YOR136W, strain idh2, hits give low values 0.957 | locus YOR144C, strain elg1, hits give low values 0.945 | locus YOR231W, strain MKK1, hits give low values 0.924 | locus YOR265W, strain rbl2, hits give low values 0.949 | locus YOR270C, strain vph1, hits give low values 0.799 | locus YOR290C, strain snf2, hits give low values 0.917 | locus YOR316C, strain cot1, hits give low values 0.973 | locus YPL078C, strain atp4, hits give low values 0.962 | locus YPL106C, strain sse1, hits give low values 0.908 | locus YPL240C, strain hsp82, hits give low values 0.937 | locus YPL241C, strain CIN2, hits give low values 0.963 | locus YPL256C, strain CLN2, hits give low values 0.906 | locus YPR119W, strain clb2, hits give low values 0.971 | locus YPR141C, strain kar3, hits give low values 0.974 | locus YPR167C, strain met16, hits give low values 0.942
active: locus YDL192W, strain arf1, hits give low values 0.879 | locus YDR318W, strain mcm21, hits give low values 0.902 | locus YDR392W, strain spt3, hits give low values 0.706 | locus YDR502C, strain sam2, hits give low values 0.909 | locus YER155C, strain BEM2 (second series), hits give low values 0.685 | locus YER167W, strain BCK2, hits give low values 0.881 | locus YGL086W, strain mad1, hits give low values 0.882 | locus YGL253W, strain hxk2, hits give low values 0.899 | locus YGR252W, strain gcn5, hits give low values 0.713 | locus YHR129C, strain ARP1, hits give low values 0.918 | locus YHR200W, strain rpn10, hits give low values 0.895 | locus YIL066C, strain RNR3, hits give low values 0.85 | locus YKR001C, strain vps1, hits give low values 0.662 | locus YLR039C, strain RIC1, hits give low values 0.647 | locus YLR320W, strain mms22, hits give low values 0.848 | locus YLR330W, strain CHS5, hits give low values 0.839 | locus YLR418C, strain cdc73, hits give low values 0.753 | locus YML032C, strain rad52, hits give low values 0.895 | locus YMR223W, strain ubp8, hits give low values 0.894 | locus YMR307W, strain GAS1, hits give low values 0.596 | locus YNL071W, strain lat1, hits give low values 0.898 | locus YNL233W, strain BNI4, hits give low values 0.792 | locus YNL307C, strain MCK1, hits give low values 0.786 | locus YOL147C, strain pex11, hits give low values 0.885 | locus YOR184W, strain ser1, hits give low values 0.72 | locus YPL051W, strain arl3, hits give low values 0.895 | locus YPR163C, strain tif3, hits give low values 0.849 | strain wtn01, hits give low values 0.877
